The whole screen tested about 68,000 compounds, of which about 25 (0.04%) showed an effect of 50% or more. The full list was thinned out, with strong results kept by preference.

The record followed here is ChEMBL document CHEMBL3988442, “University of Dundee, Small-Polar-MMV Screening Library” (2021).

In this assay the target is T1, Methionyl-tRNA synthetase, putative (Leishmania donovani (strain BPK282A1)) (UniProt E9BF75).
T1 sequence (whole entry): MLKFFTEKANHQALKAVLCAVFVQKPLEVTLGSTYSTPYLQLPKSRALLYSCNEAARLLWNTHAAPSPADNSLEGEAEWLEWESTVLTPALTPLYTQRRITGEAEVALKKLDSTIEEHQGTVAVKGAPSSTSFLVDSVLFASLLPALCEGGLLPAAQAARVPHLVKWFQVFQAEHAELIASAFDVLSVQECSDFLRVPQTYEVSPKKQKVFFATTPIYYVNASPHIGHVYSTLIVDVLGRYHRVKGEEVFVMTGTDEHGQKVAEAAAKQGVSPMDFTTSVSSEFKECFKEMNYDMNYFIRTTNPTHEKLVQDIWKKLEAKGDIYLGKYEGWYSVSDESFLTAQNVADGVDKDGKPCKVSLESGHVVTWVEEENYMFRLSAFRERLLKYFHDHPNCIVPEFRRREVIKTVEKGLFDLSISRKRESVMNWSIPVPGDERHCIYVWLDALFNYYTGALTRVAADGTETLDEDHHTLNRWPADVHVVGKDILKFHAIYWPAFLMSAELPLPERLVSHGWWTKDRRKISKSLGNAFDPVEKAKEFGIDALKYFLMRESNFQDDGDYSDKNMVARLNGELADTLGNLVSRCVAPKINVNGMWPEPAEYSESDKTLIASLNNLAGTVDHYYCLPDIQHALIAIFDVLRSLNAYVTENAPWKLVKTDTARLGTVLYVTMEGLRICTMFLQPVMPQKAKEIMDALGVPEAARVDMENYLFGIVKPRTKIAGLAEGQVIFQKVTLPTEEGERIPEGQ
In words: Leishmania donovani Methionine tRNA synthetase (LdMetRS):v6. Primary screen assay. The arrangement: conc 80 nM, time 150 minutes. The assay is classed as functional.
By inhibition is commonly meant the change of the read-out against control, counted positive when it falls. Turning to `O=C(O)CC1COCCN1C(=O)C1(c2ccc(Cl)cc2)CCC1` (stereo not given), the inhibition came to 52.2%. Turning to `O=S(=O)(NCCSc1nccn1C1CC1)c1ccccc1`, the inhibition turned out to be 67.7%. Under `CO[C@H]1C[C@@H]2CN(C(=O)c3cc4ccc(F)cc4[nH]3)C[C@@H]2C1` stands 13.3%; under `CSc1ncccc1C(=O)N1C[C@H]2CC[C@@H]1CN(C(=O)N(C)C)C2`, 16.9%.

Take `O=C(NCCc1ccccn1)[C@@]12CCO[C@@H]1CCN(c1ncccn1)C2`: the inhibition worked out at 18.5%. Under `c1ccc(N(CCn2cncn2)CC2CC2)cc1` stands 11%; under `Cc1ccc(S(=O)(=O)N2C[C@H]3C[C@H](NC(=O)c4ccn(C)n4)[C@H]3C2)cc1`, 11.3%. Regarding `O=C(Cn1ccc(=O)cc1)N1C[C@H]2CC[C@@H]1CN(c1ncccn1)C2`, the inhibition was found to be 15.1%. Under `CCOCC(=O)N1CC[C@H]2OCC[C@@]2(COc2ncccc2F)C1` stands 6.53%; under `c1cc2c(cc1CN1CC[C@H]3[C@H]1CCN3CC1CC1)OCO2`, 5%. As to `Cc1cc(C)n(C2=NC(NCCC(C)C)c3c(sc4c3CCCC4)N2)n1` (stereo not given), the inhibition is 16.4%. In the case of `NCC1CCN(C2CCN(c3ccc(-c4ccco4)cc3)CC2)C1` (stereo not given) it was 52.7%. In the case of `Cc1cnccc1CN(C)C(=O)c1ccc(Cn2cnnn2)cc1`, the inhibition came to 2.48%.

As for `Cc1oncc1C(=O)N1CC[C@H]2[C@@H]1CCC(=O)N2c1cccnc1`, the inhibition worked out at 17.6%. In the case of `NC(=O)N1CC[C@H]2CO[C@H](CNC(=O)c3ccnnc3)[C@H]2C1` it was 15%; in that of `CC(=O)N1[C@H](Cn2cncn2)C[C@@H]2CN(Cc3ccncc3)CC[C@@H]21`, 5.54%; in that of `CNC(=O)[C@@]12CCC3(CCNCC3)[C@@H]1CN(S(C)(=O)=O)C2`, 18.3%. Under `O=C1OCCN1CC(=O)N1C[C@H]2CC[C@@H]1CN(C(=O)c1ccccc1)C2` stands 10.6%.

Consider `COCCN1C[C@H]2CC[C@@H]1CN(C(=O)CCn1cc(Cl)cn1)C2`, for which the inhibition is 9.25%. `O=C(NCC1CC1)[C@H]1CC[C@@H]2[C@@H](CCN2Cc2ccoc2)O1`: the inhibition is 10.8%. In the case of `Cc1ccc(N2CCO[C@H]3CN(C(=O)c4cccc(C)n4)C[C@H]32)nn1` it was 5.75%; in that of `Cc1ocnc1C(=O)N1CCN(Cc2ccccc2)[C@@H]2CS(=O)(=O)C[C@@H]21`, 11.8%; in that of `COCCN1CCN(Cc2ccc(F)c(C)c2)[C@H]2CS(=O)(=O)C[C@H]21`, 0.741%.

In the case of `COCC(=O)N1C[C@@H]2CCCO[C@@H]2[C@H](N(C)Cc2ccco2)C1`, the inhibition stood at -6.25%. Under `CS(=O)(=O)NC[C@]12COC[C@H]1CN(Cc1ccc3c(c1)OCO3)C2` stands 15.2%; under `Cc1cccc2nc(C(=O)N3CCCC[C@]4(C)NC(=O)CC[C@H]34)cn12`, 13.5%. Turning to `CN(C)C(=O)[C@@H]1CCO[C@@H]2CCN(CCOCc3ccccc3)C[C@H]21`, the inhibition stood at 1.54%. Under `COc1cccc(NC(=O)N2CC[C@@H]3CN(C)S(=O)(=O)[C@@H]3CC2)c1` stands -1.1%; under `O=C(c1ccco1)N1C[C@@H]2CN(c3ccccn3)C[C@@H]2C1`, 6.11%; under `Cc1ccccc1C(=O)N1C[C@@H]2CCN(c3cccnc3)C[C@@H]2C1`, 10.5%.

Take `O=S(=O)(C1CC1)N1C[C@@H]2CN(Cc3ccoc3)CCO[C@@H]2C1`: the inhibition amounted to 8.7%. In the case of `Cc1nc(C)n(CC2CCCN2Cc2nc3ccccc3nc2C)n1` (stereo not given) it was 13.3%; in that of `CNC(=O)N1C[C@H]2C[C@H](C(=O)NCc3cccnc3)[C@@H](C1)O2`, 9.15%. In the case of `CC(C)N1CCN(c2ccc3ccc(C(=O)NC4CCCC4)cn23)CC1` it was 30.2%.

For the compound `O=C(CCn1cc(Cl)cn1)N1C[C@@H]2CC[C@H](C1)N(Cc1ccccn1)C2`, the inhibition was found to be 15.8%. In the case of `CN(C)S(=O)(=O)N1CC[C@]2(O)CCN(Cc3cccc(F)c3)C[C@@H]2C1` it was 12.9%. Consider `OCC1N(Cc2ccc(F)cc2)[C@H]2CC[C@]1(O)CC2` (stereo not given in full), for which the inhibition came out at 12.3%. In the case of `CN(CC1CC1)c1ccc2ccc(C(=O)NCCc3ccccc3)cn12` it was 51%; in that of `Cc1ncsc1CCN(C)C(=O)c1ccc(Cn2cnnn2)cc1`, 16.8%; in that of `CC(C)c1nc(N2CCC(N3CCCC(O)C3)CC2)c2cnn(C)c2n1` (stereo not given), 14.7%. Under `Cc1nc(COC[C@@H]2CC[C@H]3[C@H](CCN3S(C)(=O)=O)O2)cs1` stands 15.2%; under `CC(=O)N1CC[C@@]2(C(=O)Nc3ccccc3)CCN(S(C)(=O)=O)CC[C@@H]12`, 8.93%. In the case of `CC1COc2ccccc2N1C(=O)c1cscn1` (stereo not given) it was 12.4%; in that of `CN(C)C(=O)N1CCN(c2ccc3ccc(C(=O)NC4CC4)cn23)CC1`, 20.2%. On to `Cc1occc1C(=O)N1C[C@@H]2OCCN(c3ncccn3)[C@@H]2C1`, for which the inhibition worked out at 9.59%. Under `CO[C@@H]1CC[C@H]2[C@H]1OCCN2S(=O)(=O)c1cn(C)cn1` stands 7.3%; under `CN(C)C(=O)NCc1cc2n(n1)CCN(C[C@H]1[C@@H]3CNC[C@@H]31)C2`, 12%. Under `Cc1noc(C)c1CN1CC[C@H]2OCC[C@@H](C(=O)NCC3CC3)[C@H]2C1` stands 14.8%. In the case of `Cc1noc([C@@H]2C[C@H]3OCC[C@H]3N(Cc3sccc3C)C2)n1` it was 10.5%; in that of `CCn1nc(C)c(CNCCn2cc(C)cn2)c1C`, -6.21%; in that of `CCN(CC)S(=O)(=O)CCNc1nnc(C(C)C)s1`, -0.621%.

Take `O=C(N1CCOCC1CO)C1(c2cccs2)CCCC1` (stereo not given): the inhibition turned out to be 8.7%. Consider `O=C(NC1CC1)[C@@H]1CCO[C@@H]2CCN(CC3CCC3)C[C@H]21`, for which the inhibition was determined as 16.2%. With `COCCCN1C(=O)CC[C@H]2CN(c3cnc4ccccc4n3)CC[C@H]21`, the inhibition is -5.03%. Under `NC(=O)c1ccc(OCC(=O)N2CCCC2c2ccc[nH]2)cc1` (stereo not given) stands 15.5%. Under `Cc1ccc(-c2ncc(CNc3cnccc3CO)s2)cc1` stands 1.86%; under `CNc1ccnc(N2C[C@@H]3CC[C@H](C2)N(CCOC)C3=O)n1`, -4.82%; under `COCc1cc(N2CCc3onc(-c4cccc(OC)c4)c3C2)ncn1`, 12.5%. Under `Cc1nc(CN2C(=O)C[C@@H]3[C@@H]2CCN3S(=O)(=O)C2CC2)cs1` stands 11.7%; under `Cc1cccc(CN2CC[C@H]3CO[C@H](CNC(=O)N(C)C)[C@H]3C2)c1`, 3.76%.
